Experimental data as given in PubChem BioAssay (Tox21).
Values joined by “and” are separate entries in the source; they are usually repeats but may differ in a detail not shown here. Equal entries are not always repeated. Results filed as inconclusive are left out. A call without a number means that no potency is given here. Active and inactive are the calls of the source. Unless noted, calls follow the shape of the dose curve; as a rule, active = well fitted curve in the direction sought with a large enough effect in the repeat runs; inconclusive = weak or mixed curves; inactive = no such curve, though single readings can be large; an effect the other way counts as inactive or inconclusive.

Legend:
[1] = qHTS assay to identify small molecule antagonists of the glucocorticoid receptor (GR) signaling pathway - cell viability counter screen (AID 720693); also: nearly all actives have a fitted effect of over 55% in size; also: potency is read from the fitted curve at half-maximal effect
[2] = qHTS assay for identifying genotoxic compounds that show differential cytotoxicity against isogenic chicken DT40 cell lines with known DNA damage response pathways - wild type cell line (AID 743012); also: nearly all actives have a fitted effect of over 60% in size; also: potency is read from the fitted curve at half-maximal effect
How it was run: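 Wild-type DT40 cells (300/well) exposed to compounds for 40 hours at 37 C/5% CO2. Viability read by CellTiter-Glo luminescence after 30 min at room temperature.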

[3] = qHTS assay for identifying genotoxic compounds that show differential cytotoxicity against isogenic chicken DT40 cell lines with known DNA damage response pathways - Rev3 mutant cell line (AID 743014); also: nearly all actives have a fitted effect of over 55% in size; also: potency is read from the fitted curve at half-maximal effect
[4] = qHTS assay to identify small molecule antagonists of the androgen receptor (AR) signaling pathway - cell viability counter screen (AID 743033; also: nearly all actives have a fitted effect of over 45% in size; also: potency is read from the fitted curve at half-maximal effect)
[5] = molecular target: Androgen receptor (Homo sapiens) (UniProt P10275); assay: qHTS assay to identify small molecule antagonists of the androgen receptor (AR) signaling pathway (AID 743035; active = well fitted inhibition curve with a large enough effect in the signal ratio in the repeat runs, not every such curve was filed as active; the % refers to the signal ratio)
How it was run: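 HEK293 cells stably carrying UAS-beta-lactamase reporter, 2,000/well, given compounds plus R1881 agonist and incubated 16 h at 37C. LiveBLAzer B/G FRET substrate then added for 2 h at room temperature before fluorescence reading.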

[6] = molecular target: Androgen receptor (Homo sapiens) (UniProt P10275); assay: qHTS assay to identify small molecule agonists of the androgen receptor (AR) signaling pathway (AID 743036; active = well fitted activation curve with a large enough effect in the signal ratio in the repeat runs, with a control signal flat, not every such curve was filed as active; the % refers to the signal ratio)
How it was run: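 Screening used 2,000 AR-bla HEK293 cells per well, treated 16 h at 37C with test compounds in DMSO alongside positive and DMSO-only controls; beta-lactamase activity was then read by LiveBLAzer B/G FRET fluorescence after 2 h at room temperature.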

[7] = molecular target: Androgen receptor (Homo sapiens) (UniProt P10275); assay: qHTS assay to identify small molecule agonists of the androgen receptor (AR) signaling pathway using the MDA cell line (AID 743040; also: nearly all actives have a fitted effect of over 20% in size)
How it was run: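 MDA-kb2 breast carcinoma cells stably carrying an MMTV-driven luciferase reporter (AR- and GR-responsive) were seeded and held 5 h at 37C, 0% CO2, then exposed to compounds in DMSO for 16 h. Luminescence was read 30 min after ONE-Glo addition.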

[8] = qHTS assay to identify small molecule antagonists of the androgen receptor (AR) signaling pathway using the MDA cell line - cell viability counter screen (AID 743041; also: nearly all actives have a fitted effect of over 45% in size; also: potency is read from the fitted curve at half-maximal effect)
How it was run: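 MDA-kb2 AR-luc human breast carcinoma cells (MMTV-luciferase, AR/GR responsive) were treated with compounds plus R1881 agonist for 16 h at 37 °C. Viability was read as CellTiter-Fluor fluorescence in the same wells as the reporter assay.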

[9] = molecular target: Androgen receptor (Homo sapiens) (UniProt P10275); assay: qHTS assay to identify small molecule antagonists of the androgen receptor (AR) signaling pathway using the MDA cell line (AID 743042; also: nearly all actives have a fitted effect of over 55% in size)
How it was run: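 MDA-kb2 cells (human breast carcinoma, stably carrying an MMTV-luciferase reporter responsive to AR and GR) were plated at 3,000 cells/well and preincubated 5 hr at 37C, then given compound plus R1881 agonist for 16 h. ONE-Glo luminescence was read.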

[10] = qHTS assay for identifying genotoxic compounds that show differential cytotoxicity against isogenic chicken DT40 cell lines with known DNA damage response pathways - Rad54/Ku70 mutant cell line (AID 743015); also: nearly all actives have a fitted effect of over 60% in size; also: potency is read from the fitted curve at half-maximal effect

Androgen receptor (Homo sapiens), sequence (P10275 whole entry, looked up): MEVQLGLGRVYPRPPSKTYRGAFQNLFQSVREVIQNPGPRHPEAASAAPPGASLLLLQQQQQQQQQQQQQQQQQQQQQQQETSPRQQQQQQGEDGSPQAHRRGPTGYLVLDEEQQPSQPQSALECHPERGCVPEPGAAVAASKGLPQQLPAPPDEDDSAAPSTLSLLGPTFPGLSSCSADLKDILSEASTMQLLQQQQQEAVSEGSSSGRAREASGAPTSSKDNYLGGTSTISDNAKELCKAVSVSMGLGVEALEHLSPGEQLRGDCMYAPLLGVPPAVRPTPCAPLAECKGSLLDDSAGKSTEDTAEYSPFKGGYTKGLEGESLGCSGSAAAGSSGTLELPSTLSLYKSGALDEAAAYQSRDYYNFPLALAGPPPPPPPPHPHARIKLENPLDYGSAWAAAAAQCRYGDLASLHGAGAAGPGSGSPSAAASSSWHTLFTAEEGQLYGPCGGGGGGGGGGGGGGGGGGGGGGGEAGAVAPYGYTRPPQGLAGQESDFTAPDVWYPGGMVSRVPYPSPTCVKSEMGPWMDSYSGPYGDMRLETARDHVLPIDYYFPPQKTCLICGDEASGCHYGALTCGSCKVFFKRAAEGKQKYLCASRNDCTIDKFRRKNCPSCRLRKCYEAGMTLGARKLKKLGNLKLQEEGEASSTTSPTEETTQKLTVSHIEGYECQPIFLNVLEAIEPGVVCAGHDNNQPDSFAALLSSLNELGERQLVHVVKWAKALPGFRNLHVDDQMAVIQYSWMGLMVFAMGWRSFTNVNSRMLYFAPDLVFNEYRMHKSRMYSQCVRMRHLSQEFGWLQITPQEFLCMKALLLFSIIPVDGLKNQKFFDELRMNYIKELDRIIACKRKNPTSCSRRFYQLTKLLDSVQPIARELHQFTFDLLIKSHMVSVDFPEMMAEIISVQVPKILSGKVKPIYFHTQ

SMILES | Potency [1] | Potency [2] | Potency [3] | Potency [4] | Potency [5] | outcome [6] | Potency [7] | Potency [8] | outcome [9] | Potency [10]
CCCCOC(=O)c1ccccc1N | inactive | inactive | inactive | inactive |  |  |  |  |  | 
CC1(C)COP(Oc2ccccc2)OC1 | inactive | inactive | inactive | inactive | inactive | inactive | inactive | inactive | inactive | 
C[N+](=O)[O-] | inactive | inactive | inactive | inactive |  |  |  | inactive |  | inactive
CCN(Cc1ccc(Cl)nc1)/C(=C/[N+](=O)[O-])NC | inactive | inactive | inactive | inactive |  |  |  | inactive |  | inactive
CN1CCC(O)(c2ccc(F)cc2)C(C(=O)c2ccc(F)cc2)C1 (stereo not drawn) | inactive | 9.44 µM (active) | 13.3 µM (active) | inactive |  |  |  |  |  | 
ClCCOCOCCCl | inactive | inactive | inactive | inactive |  |  |  | inactive |  | inactive
CC(C)CP(=S)(S)CC(C)C | inactive | 13.7 µM (active) | 13.7 µM (active) |  |  |  |  | inactive |  | 8.63 µM (active)
NC1=NC(=O)C(c2ccccc2)O1 (stereo not drawn) | inactive | inactive |  | inactive |  |  |  | inactive |  | inactive
CNC(=O)Oc1cccc(C(C)C)c1 | inactive | inactive |  | inactive |  |  |  | inactive |  | inactive
Cc1cc(C)c(C(=O)P(=O)(C(=O)c2c(C)cc(C)cc2C)c2ccccc2)c(C)c1 | inactive | inactive |  | inactive |  |  |  | inactive |  | inactive
CCC(Cl)[N+](=O)[O-] (stereo not drawn) | inactive | inactive |  | inactive |  |  |  |  |  | inactive
CS(=O)(=O)c1cc(C(F)(F)F)ccc1C(=O)c1cnoc1C1CC1 | inactive | inactive |  | inactive |  |  |  | inactive |  | inactive
O=C(Cc1ccccc1)OCc1ccccc1 | inactive | inactive |  | inactive |  |  |  | inactive |  | inactive
N#CC(CCc1ccc(Cl)cc1)(Cn1cncn1)c1ccccc1 (stereo not drawn) | inactive | 13.7 µM (active) |  | 49 µM (active) |  | inactive | inactive |  |  | 13.7 µM (active)
CCOP(=S)(OCC)Oc1ncn(-c2ccccc2)n1 | inactive | 61.1 µM (active) | 34.4 µM (active) | inactive |  | inactive | inactive | inactive | inactive | 
Cc1nnc2n1-c1sc(CCC(=O)N3CCOCC3)cc1C(c1ccccc1Cl)=NC2 | inactive | inactive | inactive | inactive |  |  |  | inactive |  | 
Cc1nc(N)nc(N)n1 | inactive | inactive | inactive | inactive | inactive |  |  | inactive | inactive | 
CCCCOP(=O)(O)OCCCC | inactive | inactive | inactive |  | inactive | inactive | inactive | inactive | inactive | 
CCCCc1c(C)nc(NCC)[nH]c1=O | inactive | inactive |  | inactive |  |  |  | inactive |  | inactive

SMILES | Potency [1] | Potency [2] | Potency [3] | Potency [4] | Potency [5] | outcome [6] | Potency [7] | Potency [8] | outcome [9] | Potency [10]
CCN(CC)C(C)C(=O)c1ccccc1 (stereo not drawn) | inactive | inactive |  | inactive | inactive | inactive | inactive | inactive | inactive | inactive
O=C(CCN1CC1)OCC(CO)(COC(=O)CCN1CC1)COC(=O)CCN1CC1 | inactive | inactive | inactive | inactive |  |  |  | inactive |  | 
OC(c1ccccc1)(c1ccccc1)C1CCNCC1 | inactive | 11.4 µM (active) | inactive |  |  |  |  | inactive |  | 
COC(=O)COc1ccc(Cl)cc1Cl | inactive | inactive |  |  |  |  |  |  |  | inactive
COc1cccc2c1cc([N+](=O)[O-])c1c(C(=O)O)cc3c(c12)OCO3 | 12.3 µM (active) | 0.77 µM (active) | 0.137 µM (active) | 12.3 µM (active) |  |  |  | 34.4 µM (active) |  | 
CNC(=O)Oc1ccccc1C1OCCO1 | inactive | inactive | inactive | inactive |  |  | inactive |  | inactive | 
CCC1(c2ccccc2)C(=O)NC(=O)NC1=O | inactive | inactive |  | inactive |  |  |  | inactive |  | inactive
Cc1cccc(C#N)c1 | inactive | inactive |  | inactive |  |  |  |  |  | inactive
CCOP(=O)(OCC)OP(=O)(OCC)OCC | inactive | inactive |  | inactive | inactive | inactive | inactive | inactive | inactive | inactive
CCN(CC)CCOC(=O)C(C)(c1ccccc1)c1ccccc1 | inactive | 8.41 µM (active) |  | inactive |  |  |  | inactive |  | 23.7 µM (active)
CNC(=O)O/N=C(\C)SC | inactive | inactive | inactive |  |  |  |  | inactive |  | 
CC(C)CC#N | inactive | inactive |  | inactive | inactive | inactive | inactive | inactive | inactive | inactive
C[C@H]1CCC[C@H](O)CCCCCc2cc(O)cc(O)c2C(=O)O1 | inactive | 18.8 µM (active) and 61.6 µM (active) |  | inactive |  |  |  |  |  | 16.8 µM (active) and 43.6 µM (active)
CC1=NNC(=O)N(/N=C/c2cccnc2)C1 | inactive | inactive |  |  |  |  |  |  |  | inactive
CCCCP(CCCC)CCCC | inactive | inactive |  | inactive |  |  |  | inactive |  | inactive
CCOC(=O)N(C)C(=O)CSP(=S)(OCC)OCC | inactive | 30.6 µM (active) |  |  |  |  |  |  |  | 24.3 µM (active)
CCOP(=S)(OCC)SCSc1ccc(Cl)cc1 | inactive | inactive |  | inactive |  |  |  | inactive |  | inactive
CNC(=O)Oc1ccc(N(C)C)c(C)c1 | inactive | 54.5 µM (active) |  | inactive |  |  |  |  |  | 68.6 µM (active)
ClC(Cl)C(Cl)Cl | inactive | inactive | inactive | inactive |  |  |  | inactive |  | 

SMILES | Potency [1] | Potency [2] | Potency [3] | Potency [4] | Potency [5] | outcome [6] | Potency [7] | Potency [8] | outcome [9] | Potency [10]
COC(=O)C(c1ccccc1)C1CCCCN1 (stereo not drawn) | inactive | inactive |  | inactive | inactive | inactive | inactive |  | inactive | inactive
Cc1coc2c1CCC(C)C2 (stereo not drawn) | inactive | inactive |  | inactive |  |  |  | inactive |  | inactive
CCS(=O)(=O)CCSP(=O)(OC)OC | inactive | 61.1 µM (active) | 38.6 µM (active) | inactive |  |  |  | inactive |  | 
Nc1cnn(-c2ccccc2)c(=O)c1Cl | inactive | inactive |  | inactive |  |  |  | inactive |  | inactive
CCCSC(=O)Cl | inactive |  | inactive | inactive |  |  |  | inactive |  | 
O=C(Oc1ccc(Br)cc1)N1CCN2CCC1CC2 | inactive |  | 54.5 µM (active) |  |  |  |  | inactive |  | 61.1 µM (active)
CCOP(=S)(OCC)Oc1nc(Cl)n(C(C)C)n1 | inactive |  | 68.6 µM (active) |  |  |  |  | inactive |  | 
Nc1ccccc1Cl | inactive | inactive |  | inactive | inactive | inactive | inactive |  | inactive | 
CCOP(=S)(OCC)Oc1cc(-c2ccccc2)on1 | inactive | 68.6 µM (active) |  | inactive |  |  |  | inactive |  | 
COc1cccc(C(=O)NN(C(=O)c2cc(C)cc(C)c2)C(C)(C)C)c1C | inactive |  | 68.6 µM (active) | inactive |  |  |  |  |  | 61.1 µM (active)
O=C(CCCN1CCC(n2c(=O)[nH]c3ccccc32)CC1)c1ccc(F)cc1 | inactive | 12.7 µM (active) |  |  | inactive | inactive | inactive | inactive | inactive | 10.1 µM (active)
CCC(C)n1c(=O)[nH]c(C)c(Br)c1=O (stereo not drawn) | inactive | inactive |  |  |  |  |  | inactive |  | 
CNC(=O)N(C)c1nc2ccccc2s1 | inactive | inactive |  |  |  |  | inactive | inactive | inactive | inactive
COc1cc(C[C@@H](C)N)c(OC)cc1C | inactive |  | inactive | inactive |  |  |  | inactive |  | inactive
CC(C)(C)OC(=O)c1ncn2c1[C@@H]1CCCN1C(=O)c1c(Br)cccc1-2 | inactive | 26.6 µM (active) |  | inactive |  |  |  | inactive |  | 
C1CCC(C2CCCCC2)CC1 | inactive |  | 54.5 µM (active) | inactive |  |  |  |  |  | 54.5 µM (active)
CC(=O)CCc1ccc2c(c1)OCO2 | inactive | inactive |  |  |  |  |  | inactive |  | 
CCOc1nc(C(Cl)(Cl)Cl)ns1 | inactive |  | inactive |  |  |  |  | inactive |  | 
CN(C)CCc1ccc(O)cc1 | inactive | inactive |  |  |  |  |  | inactive |  | 
